# Experimental data reported in the supplement of paper PMC6555819.
# How the values were obtained:
# Experiment in all cases: PBM binding z-score (relative to random genomic background probes); higher = stronger binding; sequences stand for … in GC…GCGATTGACAGCGTAGAATGAAGG
# [1] = test system: FXR:RXRa (NR concentration 270 nM, RXRa partner concentration 90 nM)
# How it was run: (§1)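 The probes on custom Agilent 4×180K protein-binding microarrays were double-stranded, with 34-nt variable regions bearing direct-repeat seeds, single-nucleotide variants, half-site ablations and random human genomic background sequences. Incubation lasted 1 h with ligand-free nuclear receptor dimers in PBS pH 7.4, 2% milk, 0.02% Triton X-100, 1 mM DTT, 0.2 mg/mL BSA and 0.4 mg/ml salmon testes DNA. Antibodies against each partner (one per run) detected bound dimers, and fluorescence scans were regression-normalized. Binding z-scores take the random background probes as reference.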
# [2] = test system: LXRa:RXRa (NR concentration 270 nM, RXRa partner concentration 90 nM)
# How it was run: as §1
# [3] = test system: LXRa homodimer (NR concentration 270 nM)
# How it was run: as §1
# [4] = test system: LXRb:RXRa (NR concentration 270 nM, RXRa partner concentration 90 nM)
# How it was run: as §1
# [5] = test system: LXRb homodimer (NR concentration 270 nM)
# How it was run: as §1
# [6] = test system: PPARa:RXRa (NR concentration 270 nM, RXRa partner concentration 90 nM)
# How it was run: as §1
# [7] = test system: PPARg:RXRa (NR concentration 180 nM, RXRa partner concentration 90 nM)
# How it was run: as §1
# [8] = test system: PPARg:RXRa 270nM:90nM, anti-RXR (NR concentration 270 nM, RXRa partner concentration 90 nM)
# How it was run: as §1
# [9] = test system: PPARg:RXRa 30nM:10nM, anti-RXR (NR concentration 30 nM, RXRa partner concentration 10 nM)
# How it was run: as §1
# [10] = test system: PPARg:RXRa 90nM:30nM, anti-RXR (NR concentration 90 nM, RXRa partner concentration 30 nM)
# How it was run: as §1
# [11] = test system: PPARg:RXRa DBDmut IVT, anti-RXR (DBD mutation: RXRa K156A/R161A, NR concentration 270 nM, RXRa partner concentration 90 nM)
# How it was run: as §1
# [12] = test system: PPARg:RXRa IVT, anti-PPARg (NR concentration 270 nM, RXRa partner concentration 90 nM)
# How it was run: as §1
# [13] = test system: PPARg DBDmut:RXRa IVT, anti-PPARg (DBD mutation: PPARg1 K132A/R137A, NR concentration 270 nM, RXRa partner concentration 90 nM)
# How it was run: as §1
# [14] = test system: PPARg DBDmut IVT, anti-PPARg (DBD mutation: PPARg1 K132A/R137A, NR concentration 270 nM)
# How it was run: as §1
# [15] = test system: PPARg homodimer (NR concentration 180 nM)
# How it was run: as §1
# [16] = test system: PXR:RXRa (NR concentration 270 nM, RXRa partner concentration 90 nM)
# How it was run: as §1
# [17] = test system: PXR homodimer (NR concentration 270 nM)
# How it was run: as §1
# [18] = test system: RARa:RXR (NR concentration 270 nM, RXRa partner concentration 90 nM)
# How it was run: as §1
# [19] = test system: RARa homodimer (NR concentration 270 nM)
# How it was run: as §1
# [20] = test system: RARb:RXRa (NR concentration 270 nM, RXRa partner concentration 90 nM)
# How it was run: as §1
Sequence,PBM binding z-score [1],PBM binding z-score [2],PBM binding z-score [3],PBM binding z-score [4],PBM binding z-score [5],PBM binding z-score [6],PBM binding z-score [7],PBM binding z-score [8],PBM binding z-score [9],PBM binding z-score [10],PBM binding z-score [11],PBM binding z-score [12],PBM binding z-score [13],PBM binding z-score [14],PBM binding z-score [15],PBM binding z-score [16],PBM binding z-score [17],PBM binding z-score [18],PBM binding z-score [19],PBM binding z-score [20]
CAAACTAGGTCAAGATCAAAGTCGGTTTGTGCCA,3.58,2.31,0.143,1.67,0.237,4.66,7.62,6.55,4.29,6.19,8.24,8.61,5.86,4.95,2.34,1.31,-0.0944,2.05,0.622,4.02
ATATGTAGGTTAAATCCGGGTCATTCAGGCTATG,2.83,5.17,3.32,3.47,1.09,4.96,5.84,5.44,2.91,4.84,7.28,7.3,2.58,2.7,2.38,4.32,1.9,4.3,0.415,2.51
ATATGTAGGGTAGCTGGGGTCATTCAGACTAGGC,3.69,4.07,2.16,4.42,1.68,5.28,5.01,4.85,2.14,3.95,5.27,5.46,1.65,3.4,2.54,6.03,3.77,5.97,0.388,2.87
CCTATTAGTTGACCTTAAGGGCAACCGAAGCTCG,6.12,4.18,2.42,4,1.3,4.75,1.81,3,1.29,2.42,1.43,2.7,1.27,0.764,3.46,4.4,1.93,5.12,2.39,3.64
ACAGACAGGTGAAGAAGGTAACTCAGGCTATCAT,0.248,0.203,-0.161,0.234,-0.276,0.721,0.796,0.34,0.0156,-0.0588,0.468,0.733,0.175,0.429,0.495,0.0318,0.0524,0.274,0.349,0.709
CCGCCTGGGGCAAAGGTTACCATACTCAGTACGA,1.58,1.77,0.256,2.07,-1.01,4.22,7.52,7.16,5.72,7.35,0.0766,3.23,-0.483,-0.8,2.34,2.62,-0.268,4.07,0.0335,2.47
CAAACTGGGTCAAAGGTCAAAGTCGAGCCAACCA,7.83,7.07,4.88,6.89,2.4,7.41,14.1,11.2,13.5,13,8.32,8.37,2.08,2.33,4.84,6.91,2,8.83,2.4,5.44
CCTCGGAGGACAACAGGAGGTCAGAGGTGCCAGA,1.07,1.95,2.19,1.34,-0.628,2.04,1.1,1.57,-0.13,0.94,-0.227,0.737,-1.23,-1.03,1.99,2.36,0.719,2.6,0.638,3
GCTGCAAGGTCAGGTTGGTCAGCTAACGGGTACG,4.43,2.88,0.0795,2.36,0.0855,3.65,1.36,2.37,0.236,1.42,1.24,1.7,-0.124,-0.859,1.91,2.44,-0.0524,3.02,0.176,4.4
CCGACTGGGGCAAGGGTTACCATACTCAGTACGA,0.0555,0.199,-0.283,0.579,-0.86,3.84,8.6,7.56,6.82,7.87,3.17,4.93,-0.628,-1.19,0.0321,0.443,-0.412,1.53,-0.348,1.57
CCTAGTTGGTCAGGAGGTGACACACCGGATATGA,0.076,0.0334,0.0506,0.214,-0.0582,1.17,1.04,1.33,0.0174,0.666,0.676,2.36,0.321,-0.109,1.41,0.171,0.895,0.496,0.818,1.25
GTAGACAGGTGAAACGCAGGTAACTCAGGGTGGC,0.081,0.114,-0.34,-0.0403,-0.733,0.941,0.744,0.425,-0.305,0.121,1.08,0.827,-0.547,-0.798,-0.292,-0.0707,-0.535,0.264,-0.278,0.688
ATCGAAAGGTCGACGATGTGAGTATACACCGTTT,3.67,3.02,-0.0144,2.55,0.246,4.4,2.46,2.71,0.896,1.84,0.505,1.37,0.994,1.25,1.43,2.29,0.0146,3.17,0.516,3.94
CTACCAAGGTGAGCAAGGTCGTTGATTACTATTC,0.474,0.615,-0.2,0.949,-0.778,1.59,0.312,0.556,-0.319,-0.252,1.33,1.62,-0.318,-0.00619,0.031,1.79,0.655,1.44,-0.327,1.64
